# Experimental data from ChEMBL document CHEMBL4513216, “Probing the Open Global Health Chemical Diversity Library for Multistage-Active Starting Points for Next-Generation Antimalarials” (ACS Infect Dis, 2020).
# Among all 68,000 compounds or so, about 2,700 (4%) showed an effect of 50% or more. Only a selection was taken, and strong results are over-represented in it overall.
# Tested on: Plasmodium berghei
# Assay: Screen against P. berghei liver stage (PbLuc), transformed with Luciferase, at 2uM
# Assay type: functional, HepG2
# Conditions: tested at 2 uM
row,SMILES,INHIBITION
1,CCn1nccc1CNc1nc(N)nc2c1nc(C)n2C,14.79%
2,CNc1cc(C)nc(C2CN(Cc3cncs3)CCO2)c1 (centres undefined),-29.68%
3,CCCc1nnc(N2CCN(c3ccccc3OCC)CC2)o1,-11.34%
4,CNC(=O)c1cccc(NC(=O)NC(C)CCc2cccn2C)c1C (centres undefined),-54.27%
5,Cc1cnc(C(=O)N2CCc3c(nc(-c4ccncc4)[nH]c3=O)C2)cn1,10.63%
6,CN1CCN(CC2(O)CCN(C(=O)CCc3ccccc3F)C2)CC1 (centres undefined),-20.27%
7,COC(=O)C1CN(CC(=O)Nc2ccccc2Cl)c2ccccc21 (centres undefined),57.34%
8,Cc1cccc(CN2CCO[C@H]3[C@H](Oc4ccccn4)CC[C@@H]32)n1,64.44%
9,CCN(Cc1ccncc1)C1CCCN(Cc2ccc(F)cc2Cl)C1 (centres undefined),32.26%
10,Cn1nccc1C(=O)N1CCC(n2cc(-c3ccsc3)nn2)CC1,15.68%
11,O=C(O)COCC(=O)NC1CC2(CCCCC2)Oc2ccccc21 (centres undefined),13.22%
12,O=C(CN1CCCCCC1=O)NCC1CCN(c2ccccc2)C1 (centres undefined),-17.17%
13,Cc1ncnc2c1CCN(C(=O)c1ccncc1F)CC2,6.81%
14,COCCc1noc(CN(C)C2CCCN(c3cccnn3)C2)n1 (centres undefined),1.07%
15,CCc1nsc(NC2CCCn3nc(COC)nc32)n1 (centres undefined),-11.71%
16,Cn1cc(CN2CCCN(C(=O)c3ccc4ccccc4n3)CC2)cn1,30.05%
17,CC1CCN(CCCNS(=O)(=O)c2cc(F)cc(F)c2)CC1,14.52%
18,CCOc1ccc(S(=O)(=O)NCCCc2ccc(N(C)C)cc2)cc1F,51.71%
19,O=C(NCCn1ccnc1)c1ccn(-c2cccc(F)c2)n1,8.37%
20,CCn1cc(S(=O)(=O)Nc2nc3c(s2)CC(C)CC3)cn1 (centres undefined),32.56%
21,COCCN(Cc1ccc(C)o1)C(=O)Nc1nnc(C(F)F)s1,-44.8%
22,CC(=O)Nc1ccc(C(=O)NCCCn2cccc2)cc1,30.58%

row,SMILES,INHIBITION
1,COc1ccc(C(C(=O)O)N2CCC(O)(c3cccnc3)CC2)cc1Cl (centres undefined),55.39%
2,COc1cccc(C2c3c(n[nH]c3C)N=C3COC(=O)C32)c1OC (centres undefined),-35.07%
3,COc1ccc(OC)c(CN2CCC(c3cc(O)nc(C)n3)C2)c1 (centres undefined),-111.32%
4,CN(C)c1ncc(CNC(=O)Nc2ccc(C(F)(F)F)cc2)n1C,47.59%
5,CCCNC(=O)c1cc(C2CCCN(Cc3ccccn3)C2)no1 (centres undefined),72.41%
6,O=C(NCCn1cccc1)c1c(O)cc(F)cc1F,-5.53%
7,CN1CCCN(C[C@@H]2CN(c3nc(C(N)=O)cs3)C[C@@H]2CO)CC1,19.56%
8,Cc1nc(CCN)cc(N2CCC(O)(c3ccccc3)C2)n1 (centres undefined),23.18%
9,Cc1cc(NC(=O)CN2CCCC2c2noc(C)n2)n(C)n1 (centres undefined),50.76%
10,c1ccc(Cn2cc3c(n2)C(CNCC2CCOCC2)OCC3)nc1 (centres undefined),26.66%
11,CCOCC1CN(Cc2cnn(C)c2)Cc2c1cnn2CC (centres undefined),-8.04%
12,Fc1ccc(C(CNc2ccncn2)N2CCCC2)cc1 (centres undefined),30.93%
13,FC(F)(F)c1ccc2[nH]c([C@H]3CCNC3)nc2c1,62.8%
14,Cc1ccc(CN2CCC(n3cc(CN4CCC(O)CC4)nn3)CC2)s1,35.7%
15,COCc1n[nH]c2c1CN(Cc1cccs1)C2,56.21%
16,CCOCCC(=O)N1CCCCC1CCn1cccn1 (centres undefined),30.25%
17,CCC(C)[C@H](N)c1nnc(SCC(=O)Nc2ccc(Br)cc2)o1 (some centres undefined),-7.19%
18,Cc1nc(N(C)C)ncc1C(=O)NCCc1csc(-c2ccncc2)n1,40.05%
19,CC(N(C)Cc1nc2c(cnn2C)c(=O)[nH]1)C(C)(C)C (centres undefined),62.46%
20,COc1cc(C(=O)N(Cc2cnn(C)c2)C(C)C)ccc1OCC(N)=O,-61.5%
21,N#Cc1ccc(C(=O)N2CCc3c(COCC4CC4)cncc3C2)cc1,-20.87%
22,Cc1ccnc(NC(=O)c2ccc(C)o2)c1,-4.26%

row,SMILES,INHIBITION
1,c1ccc(-c2cccc(N3CCC(NCCc4cscn4)CC3)c2)cc1,-8.16%
2,c1ccc(CN2CCCC(c3nccnc3-n3ccnc3)C2)cc1 (centres undefined),22.66%
3,Cc1ccc(N2CC[C@H]3O[C@@H](C(=O)N4CCCO4)CC[C@H]32)nn1,-28.58%
4,Cc1nc2ccccc2nc1CN1CCCC1Cn1cncn1 (centres undefined),53.72%
5,CS(=O)(=O)c1snnc1C1CCN(Cc2ccc3nccnc3c2)CC1,28.67%
6,Cc1nc(CN(C)c2nccc(C(F)(F)F)n2)cs1,60.13%
7,Cc1nc(NCc2nncn2C2CC2)c2c(CC(C)C)csc2n1,36.86%
8,CCN(CC)C(=O)c1ccc(CNc2ncc(C#N)cc2Cl)cc1,27.52%
9,CCn1cc(CNCC(c2ccc(C)s2)N2CCOCC2)cn1 (centres undefined),8.33%
10,Cc1noc2ncc(C(=O)N3CCCC3c3ccncc3)cc12 (centres undefined),-52.51%
11,Cc1cc(Cc2ccccc2)cc(C2CCCNC2)n1 (centres undefined),-24.98%
12,Cc1cc(C)c(C)c(OCCCNC(=O)NC(C)c2nncn2C)c1 (centres undefined),38.97%
13,Cc1nn(-c2ccccc2)c(C)c1CC(=O)NC1CC(=O)N(C)C1 (centres undefined),59.03%
14,COc1cc2c(cc1-c1nc3c(cnn3C)[nH]1)OCO2,21.97%
15,O=C(NCC1CCS(=O)(=O)C1)c1ccc(NC(=O)c2ccco2)cc1 (centres undefined),-19.02%
16,Cc1nnc2n1CCN(CCC(=O)Nc1sccc1C#N)C2,-7.41%
17,CCOCCn1c(=O)[nH]c2cc(C(=O)N(C)Cc3cc(C)[nH]n3)ccc21,14.24%
18,O=S(=O)(c1c(Cl)nc2sccn12)N1CCC2(CCNCC2)C1,27.17%
19,Cc1ccc(CN2CC3(CCN(S(=O)(=O)c4ccccc4)C3)C2)o1,31.5%
20,O=C(CC1CNCCO1)N1CCC(c2cc(N3CCCC3)ncn2)CC1 (centres undefined),48.93%
21,NC(=O)c1cc2c(nc1Oc1ccc(CN3CCCC3)cc1F)CCC2,12.21%
22,O=C(c1cccnc1)N1CCC2(CC1)CN(c1ccccn1)CCO2,-1.81%

row,SMILES,INHIBITION
1,COCC1CCN(c2ccnc3ccsc23)C1 (centres undefined),15.84%
2,Nc1ncc(C(=O)N2CCC3(CCCO3)CC2)c(-c2ccccc2)n1,14.83%
3,Cc1n[nH]c(C)c1NC(=O)CN1CCOC(Cn2cccn2)C1 (centres undefined),37.52%
4,CCC[C@H]1CN(CCS(C)(=O)=O)C[C@@H]1NC(=O)Cn1cc(C)cn1,55.44%
5,CCCN(CC)C(=O)c1ncn2c1CN(C)S(=O)(=O)c1ccccc1-2,15.9%
6,c1ccc(CCN2CCOC(Cn3cccn3)C2)nc1 (centres undefined),23.71%
7,Cc1nc(CN)cc(N2CCC(O)(c3ccc(Cl)cc3)CC2)n1,59.94%
8,Cc1nc(C)n(C2CCCN(C(=O)c3ccc(OC(C)C)nc3)C2)n1 (centres undefined),3.33%
9,Cc1cc(CN2CCN(C(=O)CCCc3nc(C(C)C)no3)CC2)on1,26.06%
10,Cc1ccc2[nH]c(C3CCN(C)CC3)nc2c1,-5.34%
11,CSCCCN1CCC(c2nnc(Cn3ccnc3)n2C2CC2)CC1,54.29%
12,Cc1cccc(CN2C[C@@H]3CN(C(=O)c4cnoc4C)C[C@@H]3C2=O)n1,35.89%
13,COCCN1C(=O)CC[C@@H]2[C@H]1CCN2Cc1ccc(C)s1,10.17%
14,COc1ccc(OCc2noc(CN(C)C3CCS(=O)(=O)C3)n2)cc1 (centres undefined),57.91%
15,CCS(=O)(=O)c1ccc2oc([C@H]3CCN(Cc4ccncc4)C3)nc2c1,61.7%
16,CCC1CN(Cc2nc(C(C)C)no2)CCC(=O)N1Cc1ccccc1 (centres undefined),8.14%
17,CN(C)C(=O)CCCNC(=O)C(c1cccc(F)c1)N(C)C (centres undefined),-4.92%
18,Cn1cc(CN(CC2(O)CNCCOC2)C2CCCCC2)cn1 (centres undefined),0.17%
19,Cc1ccnc(NC(=O)c2c(C)oc(C)c2C)c1,-18.78%
20,COCC(=O)N1CCCC1c1cc(Nc2nnc(C)s2)nc(C)n1 (centres undefined),10.43%
21,COc1cccc2c1N(Cc1noc(C3CC3)n1)CCC2,-17.64%
22,CC(C)(C)OC(=O)NC1CCCN(Cc2cccs2)C1 (centres undefined),1.08%

row,SMILES,INHIBITION
1,Cc1ccc(C(=O)NS(=O)(=O)c2cccc3cnccc23)c(=O)[nH]1,-14.17%
2,O=C1CCN(C(=O)C2(c3ccc(F)cc3)CCOCC2)CCN1,63.46%
3,CCCN1CCN(Cc2nccn2CC)C(C)C1 (centres undefined),16.97%
4,CCN(CC)C(=O)[C@@H]1C[C@H](n2cc(-c3cccc(OC)c3)nn2)CN1,36.28%
5,c1ccc2oc(CCCN3CCOC(Cn4cncn4)C3)nc2c1 (centres undefined),53.11%
6,COCc1nc(C(=O)N2CCCC2c2c(C)nn(C)c2C)cs1 (centres undefined),5.1%
7,O=C(Nc1ccccn1)NC(CCCO)c1ccccc1 (centres undefined),-67.62%
8,CN(CC(=O)NC(C)(C)C)Cc1nc(-c2ccccc2)c[nH]1,-20.91%
9,CCN1CCN(C(=O)NCc2cc[nH]n2)CC1,56.02%
10,CS(=O)(=O)N1C[C@H]2CC[C@@H](C1)N(Cc1ccc3nsnc3c1)C2,6.3%
11,CCN1CCN(C)C2(CCN(Cc3ccsc3)CC2)C1=O,38.64%
12,O=C(CCNC(=O)c1ccc(Cl)cc1)NCc1nc(C2CC2)no1,60.34%
13,CC(Cn1cncn1)NC1CCN(Cc2cccc(O)c2)CC1 (centres undefined),-6.77%
14,CCNC(=O)C1(CC2CC(c3ccccc3OC)=NO2)CCOCC1 (centres undefined),-2.93%
15,Cc1csc2c(N3CCNC(C(=O)Nc4ccc(F)cc4)C3)ncnc12 (centres undefined),-17.67%
16,N#Cc1cccnc1NCCc1cc(F)cc2c1OCOC2,4.68%
17,CCN(CC)C(=O)C(c1ccccc1)N1CCn2c(C)nnc2C1 (centres undefined),63.95%
18,Cn1nccc1C1CCN(CC(=O)NCC2CC2)CC1,7.71%
19,Cc1cc(NC(=O)CNC2CCc3ncnn3C2)no1 (centres undefined),8.42%
20,CCn1cncc1CNc1ccc(-c2nc(CC(C)C)no2)cn1,-15.11%
21,CN1CC2(CCN(C(=O)CCc3nc4cccnc4n3C)C2)OC1=O (centres undefined),-31.03%
